Among the data in PubChem BioAssay are composite z-score and z-score values, retold here.

A short description of assay [1]: compounds binding Alexa647 anti-His antibody – biochemical, small-molecule microarray, 635 nm fluorescence, artefact control for SMM control protein annotation, primary screen (AID 1128).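 Also: score merges feature fluorescence with signal-to-noise for each printed compound spot.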 The following applies: higher = more signal.
Assay [2] concerns Human papillomavirus type 1a E7 protein (residues 1-88). In words: HPV1a E7 small-molecule binders, primary screen, biochemical, small-molecule microarray, residues 1-88, 635 nm (AID 1129). The conditions noted are these: small-molecule microarray binding, fluorescence 635 nm; higher = more signal.
The target in assay [3] is Focal adhesion kinase 1 (Homo sapiens) (UniProt Q05397). Nature of the assay: PTK2 protein binding on printed compound slides – biochemical, small-molecule microarray, 635/667 nm fluorescence, BSA, DTT, primary screen (AID 1130).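 Also: composite of spot emission at 667 nm and signal to noise over triplicate slides.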 The following applies: 635 nm fluorescence, higher = more signal.
In assay [4] the test system is Fibrinogen (Alexa647-labelled). In words: Alexa647-fibrinogen binding to printed small molecules – biochemical, small-molecule microarray, 635/667 nm fluorescence, artefact control for SMM control-protein annotation, profiling panel (AID 1131).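 Also: z-score merges 667 nm fluorescence with per-spot signal-to-noise over triplicate slides.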 The following applies: fibrinogen-A647 binding fluorescence, higher = more signal.
Assay [5] has as its target Follistatin (Homo sapiens) (UniProt P19883). In words: FST protein binding to printed compounds – biochemical, small-molecule microarray, 635/667 nm fluorescence, primary screen (AID 1132). The following applies: 635 nm fluorescence, higher = more signal.
Assay [6] deals with Fibroblast growth factor 2 (Homo sapiens) (UniProt P09038). Nature of the assay: basic fibroblast growth factor binding to printed compounds – biochemical, small-molecule microarray, 635/667 nm fluorescence, primary screen (AID 1133). The following applies: FGF2, fluorescence 635/667, higher = more signal.
Assay [7] can be described thus: JC-1 mitochondrial potential readout, lung cancer cells – cell-based, A549, JC-1 fluorescence, basal, 24 h, 100 nL, profiling panel (AID 1138).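 Also: A549 lung adenocarcinoma cells under basal conditions with no added stimulus; test concentration not given here.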 The conditions noted are these: higher = more signal.
In another assay the test system is Lefty1. Nature of the assay: Lefty1 protein binding to printed compounds – biochemical, small-molecule microarray, 635/667 nm fluorescence, primary screen (AID 1139). The following applies: fluorescence 635/667, higher = more signal.
The subject of assay [8] is wheat germ agglutinin (Triticum aestivum), Alexa647-labelled. In words: Alexa647-WGA lectin binding to printed small molecules – biochemical, small-molecule microarray, 635/667 nm fluorescence, artefact control for SMM control-protein annotation, profiling panel (AID 1140).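 Also: score merges 667 nm feature emission with signal to noise over triplicate slides.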 The following applies: WGA-A647 binding, 635 nm fluorescence, higher = more signal.
Assay [9] addresses Luciferin 4-monooxygenase (Photinus pyralis) (UniProt P08659). Nature of the assay: inhibition of purified Photinus pyralis luciferase – biochemical, luminescence, purified enzyme, 2006 set, primary screen (AID 1141).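 Also: cell-free assay with purified firefly luciferase at 100 ng per well in PBS; test concentration not given here.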 The conditions noted are these: purified firefly luciferase, SteadyGlo luminescence, 30 min; higher = more signal, called active from +8 up or from −8 down.
Assay [10] relates to Wnt5a (protein binding on small-molecule microarray). Nature of the assay: small molecules binding Wnt5a protein – biophysical, small-molecule microarray, 635/667 nm fluorescence, primary screen (AID 1142).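 Also: fluorescence read at 667 nm with signal to noise per printed feature.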 The following applies: 635 nm fluorescence, higher = more signal.
The nature of assay [11]: ATP-based viability of Huh7 replicon cells – cell-based, CellTiter-Glo luminescence, basal, 48 h, cytotoxicity control for HCV replication inhibitor project, primary screen (AID 1143).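 Also: Huh7 hepatoma cells carrying a hepatitis C replication reporter with no stimulus; test concentration not given here.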 The following applies: higher = more signal, called active from +8 up or from −8 down. A general note: In antiviral work, replicon cells carry a viral genome segment that copies itself.
The nature of assay [12]: Pseudomonas biofilm growth suppression – PAO1 strain, BacTiter-Glo luminescence, LB-PBS, primary screen (AID 1144). The following applies: P. aeruginosa PAO1 biofilm, 12 h, higher = more signal.
A short description of assay [13]: basal CRE-LacZ reporter activity in PC12 – cell-based, unstimulated, primary screen (AID 1145). The conditions noted are these: no forskolin, luminescence, 4.5 h, higher = more signal, called active from +8 up or from −8 down.
The nature of assay [14]: forskolin-driven CRE-LacZ activity in PC12 – cell-based, CRE-LacZ reporter, forskolin-stimulated, primary screen (AID 1146).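 Also: PC12 cells with 6xCRE LacZ reporter stimulated by forskolin 10 µM; beta-galactosidase reporter signal reflecting CREB driven transcription.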 The following applies: luminescence, 4.5 h, higher = more signal, called active from +8 up or from −8 down.
For assay [15], the target named is Streptavidin (Streptomyces avidinii) (UniProt P22629). Nature of the assay: compounds binding control protein streptavidin – biophysical, small-molecule microarray, 635/667 nm fluorescence, artefact control for SMM compound annotation, primary screen (AID 1147).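 Also: signal reflects streptavidin binding to arrayed compounds as a control protein.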 The conditions noted are these: higher = more signal.
Assay [16] in a line: probe aInhba binding on compound microarray – biochemical, small-molecule microarray, 635/667 nm fluorescence, primary screen (AID 1148).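 Also: score merges 667nm spot fluorescence with signal-to-noise for antibody binding to printed compounds.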 The following applies: higher = more signal.
Assay [17] deals with Torsin-1A (Homo sapiens) (UniProt O14656). Nature of the assay: TOR1A wild-type binding on microarray – cell lysate, small-molecule microarray, lysate, 635/667 nm, primary screen (AID 1149). The following applies: COS7 hTOR1A-WT lysate, 635 nm fluorescence, higher = more signal.
Assay [18] has the same target. Nature of the assay: torsin A mutant lysate binding on microarrays – cell lysate, small-molecule microarray, COS7 lysate, 635/667 nm fluorescence, primary screen (AID 1150).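 Also: score pools 667 nm emission and signal to noise measuring lysate protein binding.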 The conditions noted are these: COS7 hTOR1A mutant lysate, 635 nm fluorescence, higher = more signal.
Assay [19] concerns Sonic hedgehog protein (Shh). In words: Sonic hedgehog microarray binding compounds – biochemical, small-molecule microarray, 635/667 nm fluorescence, primary screen (AID 1151).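 Also: Shh protein binding to compounds spotted on small-molecule microarray slides; score combines spot fluorescence intensity with signal-to-noise across triplicate slides.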 The conditions noted are these: 635 nm fluorescence, higher = more signal.

Activity calls are given as the source filed them. Unless noted, no rule for the calls is given here.

Chain of Streptavidin (Streptomyces avidinii) (P22629 whole entry, looked up): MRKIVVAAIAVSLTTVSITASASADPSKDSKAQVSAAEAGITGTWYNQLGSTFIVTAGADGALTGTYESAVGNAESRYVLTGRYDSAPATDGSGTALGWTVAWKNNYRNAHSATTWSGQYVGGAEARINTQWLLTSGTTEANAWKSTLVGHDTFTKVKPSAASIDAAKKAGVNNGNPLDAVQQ
Chain of Follistatin (Homo sapiens) (P19883 whole entry, looked up): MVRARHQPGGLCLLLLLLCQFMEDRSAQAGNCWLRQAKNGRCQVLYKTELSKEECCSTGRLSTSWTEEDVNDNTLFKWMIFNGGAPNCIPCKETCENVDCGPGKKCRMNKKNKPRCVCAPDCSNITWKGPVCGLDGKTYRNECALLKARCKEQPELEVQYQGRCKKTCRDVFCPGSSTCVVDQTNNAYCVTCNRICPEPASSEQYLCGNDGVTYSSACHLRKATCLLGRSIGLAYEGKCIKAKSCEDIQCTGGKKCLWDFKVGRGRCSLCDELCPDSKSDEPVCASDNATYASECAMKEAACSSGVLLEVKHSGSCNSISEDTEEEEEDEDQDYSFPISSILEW
Chain of Fibroblast growth factor 2 (Homo sapiens) (P09038 whole entry, looked up): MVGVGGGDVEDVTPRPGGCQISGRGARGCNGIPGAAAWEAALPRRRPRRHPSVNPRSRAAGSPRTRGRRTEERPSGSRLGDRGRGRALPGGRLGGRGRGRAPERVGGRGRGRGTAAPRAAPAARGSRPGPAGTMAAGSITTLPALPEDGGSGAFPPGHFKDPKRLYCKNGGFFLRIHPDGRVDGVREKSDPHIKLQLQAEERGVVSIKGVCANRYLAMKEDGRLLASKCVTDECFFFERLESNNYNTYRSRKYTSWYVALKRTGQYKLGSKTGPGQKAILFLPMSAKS
Chain of Torsin-1A (Homo sapiens) (O14656 whole entry, looked up): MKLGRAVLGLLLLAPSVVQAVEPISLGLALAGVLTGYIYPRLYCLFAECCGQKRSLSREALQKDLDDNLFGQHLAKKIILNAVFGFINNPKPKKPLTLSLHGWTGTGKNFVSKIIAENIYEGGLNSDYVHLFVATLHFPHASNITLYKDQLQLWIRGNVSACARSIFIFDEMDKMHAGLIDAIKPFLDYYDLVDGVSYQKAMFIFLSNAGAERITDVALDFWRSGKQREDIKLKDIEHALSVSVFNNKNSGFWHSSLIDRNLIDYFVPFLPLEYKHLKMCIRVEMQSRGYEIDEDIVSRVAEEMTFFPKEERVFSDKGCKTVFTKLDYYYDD
Chain of Luciferin 4-monooxygenase (Photinus pyralis) (P08659 whole entry, looked up): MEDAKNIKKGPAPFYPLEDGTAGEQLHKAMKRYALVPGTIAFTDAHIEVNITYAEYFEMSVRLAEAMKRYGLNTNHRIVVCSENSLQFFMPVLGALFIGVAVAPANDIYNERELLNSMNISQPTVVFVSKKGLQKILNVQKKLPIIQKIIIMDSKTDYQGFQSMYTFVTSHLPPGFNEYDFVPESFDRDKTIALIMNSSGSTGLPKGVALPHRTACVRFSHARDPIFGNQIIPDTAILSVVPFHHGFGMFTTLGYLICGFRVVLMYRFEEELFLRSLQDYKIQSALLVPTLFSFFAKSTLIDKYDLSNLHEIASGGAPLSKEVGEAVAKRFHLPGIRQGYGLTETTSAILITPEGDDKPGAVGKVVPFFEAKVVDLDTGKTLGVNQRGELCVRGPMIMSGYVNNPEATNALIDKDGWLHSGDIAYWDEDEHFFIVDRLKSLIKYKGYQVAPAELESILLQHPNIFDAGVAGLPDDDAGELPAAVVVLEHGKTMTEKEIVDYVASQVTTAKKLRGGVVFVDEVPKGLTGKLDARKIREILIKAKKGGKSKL
Chain of Focal adhesion kinase 1 (Homo sapiens) (Q05397 whole entry, looked up): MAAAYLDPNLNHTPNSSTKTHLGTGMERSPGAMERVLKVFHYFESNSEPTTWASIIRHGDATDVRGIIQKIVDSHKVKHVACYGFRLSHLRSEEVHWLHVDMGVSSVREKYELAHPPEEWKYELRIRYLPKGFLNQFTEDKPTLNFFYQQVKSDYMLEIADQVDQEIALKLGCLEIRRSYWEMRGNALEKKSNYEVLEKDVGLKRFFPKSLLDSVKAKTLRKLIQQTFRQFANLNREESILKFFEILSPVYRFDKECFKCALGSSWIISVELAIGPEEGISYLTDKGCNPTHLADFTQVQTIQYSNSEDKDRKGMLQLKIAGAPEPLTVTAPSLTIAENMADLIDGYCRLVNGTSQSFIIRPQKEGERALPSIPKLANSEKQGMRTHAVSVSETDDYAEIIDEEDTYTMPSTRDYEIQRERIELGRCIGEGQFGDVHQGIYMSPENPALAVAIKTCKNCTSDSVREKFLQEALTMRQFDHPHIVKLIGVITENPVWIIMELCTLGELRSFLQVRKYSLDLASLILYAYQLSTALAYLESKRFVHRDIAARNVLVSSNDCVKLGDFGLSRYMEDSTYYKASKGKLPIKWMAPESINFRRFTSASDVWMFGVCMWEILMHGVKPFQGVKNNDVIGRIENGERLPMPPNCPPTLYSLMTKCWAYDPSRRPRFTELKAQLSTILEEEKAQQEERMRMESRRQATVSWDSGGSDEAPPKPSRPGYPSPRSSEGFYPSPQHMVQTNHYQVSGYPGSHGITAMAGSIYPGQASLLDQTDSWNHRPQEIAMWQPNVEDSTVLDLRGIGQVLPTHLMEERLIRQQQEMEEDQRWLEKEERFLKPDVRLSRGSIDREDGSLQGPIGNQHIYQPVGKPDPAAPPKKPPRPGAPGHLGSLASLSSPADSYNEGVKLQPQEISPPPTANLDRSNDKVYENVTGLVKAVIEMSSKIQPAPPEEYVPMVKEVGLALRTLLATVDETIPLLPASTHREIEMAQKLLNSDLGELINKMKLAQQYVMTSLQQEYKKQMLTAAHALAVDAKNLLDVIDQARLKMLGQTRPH

`CC1(C)C2C=C(C(O)C3C=CC4C(=O)NC(=O)C4N3Nc3ccc(Cl)cc3Cl)C[C@@H]1C2` (stereo not given in full): the composite z-score in assay [1] was 1.26; in [2] it was 0.87; in assay [3], -0.167; in assay [4], 0.606; in assay [5] it was 1.02; in assay [6], -0.169. For the same compound, the composite z-score with Lefty1 is 0.317; in [8], 0.698; in [10] it was 0.696; in assay [15] it was 0.961; in assay [16], 0.0236; with Torsin-1A (Homo sapiens) [17], -0.0995. For the same compound, the figures for the composite z-score (in the assay with Torsin-1A (Homo sapiens) [18]; in [19]) were 1.09 and -0.193, respectively. Further, the z-score in [7] was -1.44; in assay [9] it was 0.155 (inactive); in assay [11], -2.39 (inactive); in [12] it was -0.418 (inactive); in assay [13], 1.19 (inactive); in assay [14] it was -0.0073 (inactive).

Regarding `COc1cc(Br)cc(C(O)C2C=CC3C(=O)N(C)C(=O)C3N2N2CCCCC2)c1OC` (stereo not given), the composite z-score in [1] is 0.286; in assay [2], 0.665; in [3], 0.446; in [4], -0.83; in [5], -1.02; in assay [6], -1.38. For the same compound, the composite z-score in the assay with Lefty1 is -1.12; in [8], -0.0965; in assay [10] it was -0.274; in assay [15] it was -0.39; in assay [16] it was -0.016; with Torsin-1A (Homo sapiens) [17] it was 0.167. For the same compound, the results for the composite z-score (with Torsin-1A (Homo sapiens) [18]; in assay [19]) were 0.0369 and -1.49, respectively. The z-score in assay [7] is -0.85; in [9], -0.141 (inactive); in assay [11] it was 0.4 (inactive); in [12], -0.311 (inactive); in assay [13] it was 0.822 (inactive); in assay [14], 0.641 (inactive).

Turning to `C=CCNC(=O)[C@@H]1[C@H]2C(=O)O[C@H](c3ccccc3)[C@H](c3ccccc3)N2[C@H](c2ccccc2OCCO)[C@@]12C(=O)N(C(=O)OCCOC)c1ccccc12`, the composite z-score is 0.439 in [1]; 1.2 in assay [2]; -0.0723 in assay [3]; 0.979 in [4]; 1.39 in assay [5]; 1.49 in assay [6]. Besides, the composite z-score is 1.29 with Lefty1; 0.478 in assay [8]; 0.562 in assay [10]; 0.209 in assay [15]; -0.0259 in assay [16]; 0.226 with Torsin-1A (Homo sapiens) [17]. Further, the composite z-score in the assay with Torsin-1A (Homo sapiens) [18] was determined as 0.603; in assay [19] it was 2.17. Further, the z-score in [7] is 0.432; in assay [9], -0.549 (inactive); in assay [11], -4.46 (inactive); in [12], 1.23 (inactive); in assay [13], 0.204 (inactive); in assay [14], -0.768 (inactive).

With `N#Cc1ccc(NN2C(C(O)C(c3ccccc3)c3ccccc3)C=CC3C(=O)N(c4ccccc4)C(=O)C32)cc1` (stereo not given), the composite z-score in assay [1] was 0.238; in assay [2], 1.26; in [3], 0.545; in assay [4] it was 1.01; in [5], 0.337; in [6] it was -0.469. Further, the composite z-score in the assay on Lefty1 was -0.0452; in assay [8], 1.4; in assay [10] it was 0.382; in assay [15], 1.21; in assay [16], 0.204; with Torsin-1A (Homo sapiens) [17], 0.604. Besides, the results for the composite z-score (with Torsin-1A (Homo sapiens) [18]; in assay [19]) were 0.274 and -0.634, respectively. Besides, the z-score is 1.49 in [7]; 0.523 (inactive) in assay [9]; -0.919 (inactive) in assay [11]; -0.731 (inactive) in assay [12]; 0.243 (inactive) in assay [13]; -0.69 (inactive) in [14].
